Results reported in PubChem BioAssay.
Activity calls are given as the source filed them.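 Rule for the calls: active = compounds that lower survival of HCT116 colon cancer cells in the luminescence readout, no numeric limit stated; inactive = the rest.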

Experiment: HCT116 colon cancer cell growth inhibition, primary screen, CellTiter-Glo luminescence, NPC library (AID 1117342)
Conditions: at 20 µM (top of the series)
With `COC(=O)Nc1nc2ccc(C(=O)C3CC3)cc2[nH]1` the inhibition of viability was 87.9% (active).
In the case of `Oc1ccc(C(O)CNCCCCCCNCC(O)c2ccc(O)c(O)c2)cc1O` (stereo not given), the inhibition of viability was 43% (inactive).
In the case of `CC(=O)OC[C@H]1O[C@@H](OC(C)=O)[C@H](OC(C)=O)[C@@H]1OC(C)=O`, the inhibition of viability was 12.6% (inactive).
For `Cc1ccccc1N=Nc1ccc(N=Nc2c(O)ccc3ccccc23)c(C)c1`, the inhibition of viability was 6.3% (inactive).
In the case of `Nc1ccc(C(=O)OCC(O)CO)cc1` (stereo not given), the inhibition of viability was 6.7% (inactive).
In the case of `NNc1nnc(NN)c2ccccc12`, the inhibition of viability was 22.6% (inactive).
In the case of `Cc1ncc(CO)c(C=O)c1O`, the inhibition of viability was 13.3% (inactive).
With `CCOC(=O)c1cc(=O)c2c(OCC(COc3cccc4oc(C(=O)OCC)cc(=O)c34)OC(=O)[C@@H](N)CCCCN)cccc2o1` the inhibition of viability was -25.1% (inactive).
In the case of `CN(C)[C@@H]1C(=O)C(C(=O)NCN2CCCC2)=C(O)[C@@]2(O)C(=O)C3=C(O)c4c(O)cccc4[C@@](C)(O)C3C[C@@H]12` (stereo not given in full), the inhibition of viability was 3.4% (inactive).
For `Nc1nc(=O)n([C@@H]2O[C@H](CO)[C@@H](O)[C@@H]2F)cc1I`, the inhibition of viability was 23.7% (inactive).
For `OCC(O)CS` (stereo not given), the inhibition of viability was 6.77% (inactive).
With `Nc1ccc(/C=C/c2ccc(N)cc2S(=O)(=O)O)c(S(=O)(=O)O)c1` the inhibition of viability was -10.1% (inactive).
In the case of `CC(=O)Nc1ccn(C2COC(COC(=O)c3ccccc3)O2)c(=O)n1` (stereo not given), the inhibition of viability was 56.5% (active).
With `COC1=C(OC)C(=O)C(CC=C(C)CCC=C(C)CCC=C(C)CCC=C(C)CCC=C(C)CCC=C(C)CCC=C(C)CCC=C(C)CCC=C(C)CCC=C(C)C)=C(C)C1=O` the inhibition of viability was 4.6% (inactive).
In the case of `NC[C@H]1O[C@H](O[C@H]2[C@@H](O)[C@@H](O[C@H]3O[C@H](CO)[C@@H](O)[C@H](N)[C@@H]3O)[C@H](N)C[C@@H]2N)[C@H](N)C[C@H]1O`, the inhibition of viability was -0.2% (inactive).
